PubChem BioAssay AID504444 (National Center for Advancing Translational Sciences (NCATS), 2011)
Values joined by “and” are separate entries in the source; they are usually repeats but may differ in a detail not shown here. Equal values may be shown once. Screen size: about 360,000 compounds; about 7,500 (2.1%) were called active. About 20% were inconclusive and are not listed. Calls come from the whole dose curve; as a rule, active = well fitted inhibition curve with a large enough effect; inconclusive = small, poorly fitted or top-dose-only effect, or effect the other way; inactive = flat fitted curve, though single readings scatter. The sample as a whole holds a higher share of actives than the screen did.

Assay: Nrf2 qHTS screen for inhibitors; note: nearly all actives have a fitted effect of over 60% in size
Details: A549 ARE-Fluc reporter, luciferase luminescence, 18-24 h; series mostly up to 46 µM; activity change, negative = inhibition: at the top concentration
Method in brief: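 Two sequential reads on A549 ARE_Fluc cells exposed to compound for 18-24 h: a CellTiter-Fluor fluorescence read for viability, then a luciferase luminescence read for Nrf2/ARE activity.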
% is set by controls: 0 for no effect and ±100 for the full control effect; potency is the fitted concentration of half-maximal effect.

SMILES | Potency | activity change, negative = inhibition
CCn1cc(C(=O)OCC(=O)Nc2cc(C)cc(C)c2)c(=O)c2ccc(C)nc21 | – | 9.75% (inactive)
C=CCCC(=O)N1C[C@H]2CON(C)[C@H]2C[C@H]1c1cccc(Nc2ccccc2)c1 | – | 6.32% (inactive)
Cc1ccc(S(=O)(=O)N2CCN(c3ncnc4ccccc34)CC2)cc1 | 2.31 µM (active) and 8.2 µM (active) | –
CC1(C)O[C@@H]2CC3C4C[C@H](F)C5=CC(=O)C=CC5(C)C4C(O)CC3(C)[C@]2(C(=O)CO)O1 (stereo partly specified) | 0.0046 µM (active) | –
O=C(N[C@H]1C/C=C\C(c2cccc(F)c2)N(Cc2ccccc2)C(=O)C1)OCC1c2ccccc2-c2ccccc21 (stereo partly specified) | – | 11.2% (inactive)
Cc1cccc(NC(=O)Cn2cc(S(=O)(=O)Cc3ccccc3Cl)c3ccccc32)c1 | – | -4.12% (inactive)
Cc1c(Cl)cccc1NC(=O)Cn1cc(C(=O)c2cccs2)c2ccccc21 | 6.51 µM (active) | –
Cc1cccc(CSc2nc3ccncc3n2CC(=O)N(C)C2CCCCC2)c1 | – | 2.61% (inactive)
CCCN(C(=O)Cn1cc(S(=O)(=O)N2CCN(c3ccccc3F)CC2)c2ccccc2c1=O)c1cccc(C)c1 | – | 11.7% (inactive)
COc1ccc2[nH]c(C(=O)N3CCN(C)CC3)c(C)c2c1 | – | 21.1% (inactive)
O=C(/C=C/c1ccc(F)cc1)Nc1cccc(S(=O)(=O)Nc2cccc(C(F)(F)F)c2)c1 | – | -7.06% (inactive)
O=S(=O)(c1ccc(Br)cc1)c1nc(-c2ccccc2)oc1NCc1cccnc1 | 20.6 µM (active) | –
COc1ccc2[nH]c(=S)cc(C)c2c1 | – | 0% (inactive)
Cc1ccc(-n2c(=O)c3cccnc3n2CC(=O)NCc2ccc(F)cc2)cc1C | – | -7.78% (inactive)
OC[C@@H]1O[C@H](n2cnc3c(SCc4ccccc4)ncnc32)[C@H](O)[C@H]1O | – | 20% (inactive)
Cc1nn(-c2ccc(N3CCCCC3)nn2)c(C)c1CCC(=O)NCc1ccc(F)cc1 | – | -5.58% (inactive)
COc1ccc(OC)c(NC(=O)CSc2nc3ccccc3nc2N2CCCCC2)c1 | – | -8.4% (inactive)
O=C(COC(=O)c1c2c(nc3ccccc13)/C(=C\c1cccs1)CCC2)Nc1ccccc1Cl | – | -9.33% (inactive)
C=Cc1ccc(Cn2c(C(=O)O)c(CNC3CCCC3)c3ccc(C)cc32)cc1 | – | -0.54% (inactive)
O=C(O)CN1CCN(C(c2ccccc2)c2ccccc2)CC1 | – | 8.98% (inactive)
CC1C=CCC2C(=O)N(c3cccc(C(=O)N4CCCCCC4)c3)C(=O)C12 (stereo unspecified) | – | 10.5% (inactive)

SMILES | Potency | activity change, negative = inhibition
Cc1nn(Cc2ccc(F)cc2)c(C)c1NC(=O)c1cc(CC(C)C)on1 | 20.6 µM (active) | –
Cc1noc(C)c1NC(=O)Nc1ccc2c(c1)C(=O)N([C@H](C)CO)C[C@H](C)[C@@H](CN(C)C(=O)Nc1ccc(C(F)(F)F)cc1)O2 | – | -5.04% (inactive)
CC(C)NC(=O)C1CCC(Cn2c(=O)c3sccc3n(Cc3ccc(F)cc3)c2=O)CC1 (stereo unspecified) | – | 13.5% (inactive)
C[C@]12CCC(=O)C=C1C=CC1C2CC[C@@]2(C)C1CC[C@@]21CCC(=O)O1 (stereo partly specified) | – | -16.2% (inactive)
O=C(CNC1CCCCC1)NCC1(c2ccccc2)CCCC1 | – | 0.664% (inactive)
O=C(O)c1ccc(NC(=O)c2ccc(COc3ccc(Cl)cc3)o2)cc1 | – | 29.2% (inactive)
CCCCOc1ccc(-c2ncc(C(=O)OCC)c(N)n2)cc1 | – | -13.9% (inactive)
CCCc1nc2c(c(=O)c3ccccc3n2C)c(=O)n1-c1cc(C)cc(C)c1 | – | 2.46% (inactive)
COc1ccccc1NC(=O)C(=O)c1cc(C)n(-c2ccccc2F)c1C | – | 23.5% (inactive)
CC(=O)c1cccc(NC(=O)c2cc(C)nn2-c2ccccc2)c1 | – | 10.8% (inactive)
C(=N\N1CCN(c2ccccn2)CC1)/C1=C(N2CCOCC2)C(=C/c2ccccc2)/CC1 | – | 2.38% (inactive)
COc1ccc(C2(c3ccc(OC)cc3)NC(=O)N(CC(=O)Nc3cc(C)on3)C2=O)cc1 | – | 2.89% (inactive)
CCCCn1c(SCc2ncc(-c3ccccc3)o2)nc2cc(S(N)(=O)=O)ccc21 | 14.6 µM (active) | –
Cc1ccc(C)c(S(=O)(=O)N2CCN(c3ncnc4sccc34)CC2)c1 | 18.4 µM (active) | –
COc1cccc(CNCCSc2nnnn2C)c1OCc1ccccc1Cl | – | -11.2% (inactive)
COc1ccccc1N(CCOc1ccccc1)S(=O)(=O)c1ccccc1 | – | -5.25% (inactive)
CCCCCCn1nnc2sc(-c3ccccc3)cc2c1=O | – | 12.6% (inactive)
COc1ccc(C2Nc3cccc(OC)c3C(=O)N2Cc2ccccc2)cc1COc1ccc(NC(C)=O)cc1 (stereo unspecified) | – | -11.2% (inactive)
O=c1n(Cc2cccc(C(F)(F)F)c2)c2ccccc2c2nc(-c3ccccc3)nn12 | – | -0.836% (inactive)
Cc1nc2ccccc2c(C)c1C(=O)c1ccc(F)cc1 | – | 10% (inactive)
COc1ccc(NS(=O)(=O)c2ccc(O)c(C(=O)OCC(=O)NC3CCCCC3)c2)cc1 | – | 11.7% (inactive)

SMILES | Potency | activity change, negative = inhibition
Cn1c(=O)c2c(-c3ccccc3Br)n(Cc3ccccc3)cc2n(C)c1=O | – | -16.6% (inactive)
O=C(NCCCN1CCOCC1)c1ccc(N2CCCC2)c([N+](=O)[O-])c1 | – | -6.15% (inactive)
O=C(Cn1cc(SCc2cccc(Cl)c2)c2ccccc21)N1CCCCC1 | – | -21.2% (inactive)
Cc1c(C(=O)N2CCCC2)oc2c1-c1nn(CC(=O)NCc3ccc(OC(C)C)cc3)cc1CC2 | 20.6 µM (active) | –
OCCCNc1nccc(-c2cc(Nc3cccc(Cl)c3)ncn2)n1 | 2.06 µM (active) | –
CC[C@]12c3[nH]c4ccc(OC)cc4c3CCN1C(=O)C(CC(=O)NCc1ccco1)C[C@@H]2C(=O)N1CCN(C(=O)C2CC2)CC1 (stereo partly specified) | – | 2.5% (inactive)
Cc1cccc(C)c1OC(=O)CSc1nnc(-c2ccccc2)o1 | – | -3.7% (inactive)
Clc1ccc(CSc2nncn3c2cc2occc23)cc1 | – | -25.8% (inactive)
COc1ccc(-c2nc(=N)sn2-c2ccccc2)cc1 | – | 24% (inactive)
CC1CC2=C(CC1/C=N/NC(N)=S)C(C)(C)CCC2 (stereo unspecified) | 23.1 µM (active) | –
COc1ccc(CC(=O)N/N=C(\C)c2ccccn2)cc1 | 14.6 µM (active) | –
CC/C(=C(/c1ccccc1)c1ccc(OCC[N+](C)(C)C)cc1)c1ccccc1 | – | -7.21% (inactive)
Cc1c(C(=O)Nc2cccc(S(=O)(=O)N3CCOCC3)c2)oc2ccccc12 | – | 1.34% (inactive)
CC(C)[C@@H](C(=O)OCC(=O)c1ccc2c(c1)NC(=O)CO2)N1C(=O)c2ccccc2C1=O | – | -8% (inactive)
FC(F)(F)c1cc(Nc2nc3ccccc3c3nncn23)ccc1Cl | – | -2.38% (inactive)
CC1Sc2ccc(C(=O)NCc3ccccc3Cl)cc2NC1=O (stereo unspecified) | – | -17.3% (inactive)
Cc1ccc(Nc2c(-c3ccc(C)cc3)nc3cnccn23)cc1 | – | -2.28% [at 9.27 µM] (inactive)
COc1ccc(S(=O)(=O)N2CCCCC2)cc1NC(=O)C1CC(=O)N(c2ccc3c(c2)OCCO3)C1 (stereo unspecified) | 23.1 µM (active) | –
Cc1ccc(CCNC(=O)c2nnc(Cc3cccc(F)c3)o2)cc1 | – | -25.7% (inactive)
